Assay results: PubChem BioAssay (Tox21)
Several values for one entry are separate records, joined by “and”; a condition that tells them apart may be missing. Identical values can stand only once. Records with an inconclusive call do not appear. Activity calls are given as the source filed them. Unless noted, the call rests on the fitted dose curve; in most records, active means well fitted curve in the direction sought with a large enough effect in the repeat runs; inconclusive means weak or mixed curves; inactive means no such curve, though single readings can be large; an effect the other way counts as inactive or inconclusive.

Key:
[1] = qHTS assay to identify small molecule agonists of the hypoxia (HIF-1) signaling pathway - cell viability counter screen (AID 1224844; calls by dose curve; further: nearly all actives have a fitted effect of over 50% in size)
Method in brief: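 Multiplexed with the HRE beta-lactamase assay, this viability read used CellTiter-Glo luminescence (30 min, RT) on HRE-bla ME-180 cells treated 17 hrs with compounds in 0.5% dialyzed FBS medium.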

[2] = qHTS assay to identify small molecule agonists of H2AX (AID 1224845; active means well fitted activation curve with a large enough effect in the signal ratio in the repeat runs, not every such curve was filed as active; the % refers to the signal ratio)
Method in brief: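 Phospho-H2AX Ser139 measured by HTRF (ex 320 nm; em 665 and 620 nm) after 24 hr antibody incubation. Compounds, 15 concentrations, 0.76% DMSO, were applied to CHO-K1 cells for 3hr at 37C before lysis.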

[3] = qHTS assay to identify small molecule agonists of the hypoxia (HIF-1) signaling pathway (AID 1224846; active means well fitted activation curve with a large enough effect in the signal ratio in the repeat runs, not every such curve was filed as active; the % refers to the signal ratio)
Method in brief: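 Hypoxia-pathway activation was scored as increased beta-lactamase from an HRE-controlled reporter in ME-180 cells; plated at 2,000 cells per well with 0.5% dialyzed FBS, they were exposed 17 hrs to compounds and then given CCF4-AM.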

[4] = qHTS assay to identify small molecule agonists of H2AX - cell viability counter screen (AID 1224847; calls by dose curve;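 further: wild-type CHO-K1 cells; top concentration of the series differs between compounds; nearly all actives have a fitted effect of over 30% in size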)
Method in brief: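 After overnight plating of 1000 CHO-K1 cells per well, a 15-concentration compound series was applied for 3 hr at 37C. Luminescence from CellTiter-Glo, read following 30 min at room temperature, reflected cell viability.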

[5] = qHTS assay to identify small molecule antagonists of the estrogen related receptor (ERR) signaling pathway from Tox21 library (AID 1224848); further: nearly all actives have a fitted effect of over 50% in size
Method in brief: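 Reading was by luminescence 30 min after ONE-Glo addition. Before that, ERR cells at 2,000 per well had rested 6 h at 37 C/5% CO2 and then received pin-tooled compounds in DMSO for 18 h at 37 C.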

[6] = qHTS RealTime-Glo MT Cell Viability Assay in HepG2 cells - 24 hour (AID 1224867); further: nearly all actives have a fitted effect of over 50% in size
Method in brief: (§1)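 Real-time, nonlytic viability: 600 HepG2 cells/well mixed with NanoLuc enzyme plus prosubstrate; 5 h settle, compound (DMSO) added by pintool; luminescence monitored over 40 h at 37 C.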

[7] = qHTS RealTime-Glo MT Cell Viability Assay in HEK293 cells - 32 hour (AID 1224868); further: top concentration of the series differs between compounds; nearly all actives have a fitted effect of over 50% in size
Method in brief: (§2)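 Cells + reagent dispensed (600 cells/well, HEK293) → 5 h at 37 C/5% CO2 → 23 nL compound in DMSO pinned → 40 h at 37 C → luminescence read at 0, 8, 16, 24, 32, 40 h.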

[8] = A CellTox Green Cytotoxicity Assay to monitor cytotoxicity in HEK293 cells - 0 hour (AID 1224869); further: nearly all actives have a fitted effect of over 50% in size
Method in brief: (§3)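 Seeding of HEK293 cells together with cytotoxicity dye preceded a 5 h incubation at 37 C/5% CO2. Test compounds in DMSO were then added and fluorescence monitored across 40 h.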

[9] = qHTS RealTime-Glo MT Cell Viability Assay in HepG2 cells - 40 hour (AID 1224870); further: nearly all actives have a fitted effect of over 50% in size
Method in brief: (§4)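 Real-time viability: cells seeded at 600 per well together with NanoLuc and cell-permeant prosubstrate, compounds added after 5 h incubation. Luminescence tracked at 0, 8, 16, 24, 32 and 40 h of exposure.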

[10] = A CellTox Green Cytotoxicity Assay to monitor cytotoxicity in HEK293 cells - 40 hour (AID 1224871); further: nearly all actives have a fitted effect of over 45% in size
Method in brief: as §3

[11] = qHTS RealTime-Glo MT Cell Viability Assay in HEK293 cells - 16 hour (AID 1224872)
Method in brief: as §2

[12] = qHTS RealTime-Glo MT Cell Viability Assay in HEK293 cells - 40 hour (AID 1224874); settings: RealTime-Glo luminescence; max response: active compounds read low; further: nearly all actives have a fitted effect of over 50% in size
Method in brief: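 Tox21 screen in HEK293 using RealTime-Glo MT chemistry, with cells and reagent co-dispensed. Luminescence proportional to viable cell number was captured at intervals during 40 h compound exposure at 37 C.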

[13] = A CellTox Green Cytotoxicity Assay to monitor cytotoxicity in HEK293 cells - 24 hour (AID 1224875); further: series mostly up to about 77 µM; nearly all actives have a fitted effect of over 45% in size
Method in brief: as §3

[14] = A CellTox Green Cytotoxicity Assay to monitor cytotoxicity in HepG2 cells - 16 hour (AID 1224876); further: nearly all actives have a fitted effect of over 45% in size
Method in brief: (§5)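 Nonlytic assay: viable cells exclude the dye, so fluorescence scales with cell death. HepG2 at 600 cells/well, compounds added after 5 h, signal read across 40 h.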

[15] = qHTS RealTime-Glo MT Cell Viability Assay in HepG2 cells - 32 hour (AID 1224877); further: nearly all actives have a fitted effect of over 55% in size
Method in brief: as §1

[16] = A CellTox Green Cytotoxicity Assay to monitor cytotoxicity in HepG2 cells - 24 hour (AID 1224878); further: nearly all actives have a fitted effect of over 45% in size
Method in brief: as §5

[17] = A CellTox Green Cytotoxicity Assay to monitor cytotoxicity in HepG2 cells - 40 hour (AID 1224879); further: nearly all actives have a fitted effect of over 40% in size
Method in brief: as §5

[18] = biological target: Thyrotropin receptor (Homo sapiens) (UniProt P16473); test: qHTS assay to identify small molecule agonists of the thyroid stimulating hormone receptor (TSHR) signaling pathway (AID 1224843; calls by dose curve; further: nearly all actives have a fitted effect of over 45% in size)
Method in brief: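 HEK293 cells stably bearing the thyrotropin receptor were plated at 800 cells/well and challenged with compound (30 min, RT). Accumulated cAMP was quantified via cAMP-d2 competing for cryptate-tagged antibody.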

[19] = qHTS RealTime-Glo MT Cell Viability Assay in HepG2 cells - 8 hour (AID 1224873); further: nearly all actives have a fitted effect of over 55% in size
Method in brief: as §4
On the % scale 0 is the no-effect control and ±100 the full control effect.

Sequence of Thyrotropin receptor (Homo sapiens) (P16473 whole entry, looked up): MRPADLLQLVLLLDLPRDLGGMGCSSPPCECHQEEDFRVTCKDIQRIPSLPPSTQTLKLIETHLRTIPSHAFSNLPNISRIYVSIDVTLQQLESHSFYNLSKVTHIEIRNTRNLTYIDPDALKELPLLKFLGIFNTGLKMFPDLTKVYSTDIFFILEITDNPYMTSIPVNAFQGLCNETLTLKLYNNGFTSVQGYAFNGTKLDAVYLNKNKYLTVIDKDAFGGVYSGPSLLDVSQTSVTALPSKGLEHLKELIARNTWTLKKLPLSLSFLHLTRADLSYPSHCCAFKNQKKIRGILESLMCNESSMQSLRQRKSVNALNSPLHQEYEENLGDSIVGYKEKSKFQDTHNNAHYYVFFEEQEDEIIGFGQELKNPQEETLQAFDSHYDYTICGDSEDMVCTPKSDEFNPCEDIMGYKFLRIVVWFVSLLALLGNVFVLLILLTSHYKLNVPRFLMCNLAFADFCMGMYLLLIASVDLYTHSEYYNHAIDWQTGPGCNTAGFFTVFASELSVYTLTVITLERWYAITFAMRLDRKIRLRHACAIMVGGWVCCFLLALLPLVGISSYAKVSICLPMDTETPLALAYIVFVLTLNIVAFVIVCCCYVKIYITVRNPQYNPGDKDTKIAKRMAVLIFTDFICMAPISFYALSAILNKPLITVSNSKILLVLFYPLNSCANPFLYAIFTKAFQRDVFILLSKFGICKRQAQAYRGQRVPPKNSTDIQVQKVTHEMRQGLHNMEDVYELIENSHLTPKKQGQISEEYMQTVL

[O]=[Bi]
inactive: activity change, negative = cytotoxicity [1] 28.4% [at 6.97 µM] | activation (H2AX phosphorylation) [2] -0.036% [at 14 µM] | activation [3] 0% [at 7.01 µM] | activity change, negative = cytotoxicity [4] 2.81% [at 14 µM] | activity, negative = inhibition [5] -9.31% [at 8.39 µM] | activity change, negative = cytotoxicity [6] 3.35% [at 6.97 µM] | activity change, negative = cytotoxic [7] 4.51% [at 6.97 µM] | cytotoxicity [8] -1.07% [at 6.97 µM] | activity change, negative = cytotoxic [9] 9.58% [at 6.97 µM] | cytotoxicity increase [10] -5.17% [at 6.97 µM] | activity change, negative = cytotoxicity [11] 3.35% [at 6.97 µM] | max response [12] 3.42% | activity change [13] -2.05% [at 6.97 µM, active compounds read high] | cytotoxicity increase [14] -7.67% [at 6.97 µM] | activity change, negative = cytotoxic [15] 5.58% [at 6.97 µM] | cytotoxicity [16] -9.9% [at 6.97 µM] | cytotoxicity increase [17] -12.6% [at 6.97 µM]

C[C@@H]1C[C@H]2[C@@H]3CCC4=CC(=O)C=C[C@]4(C)[C@@]3(F)[C@@H](O)C[C@]2(C)[C@H]1C(=O)CO
inactive: Potency [18] | Potency [2] | Potency [4] | Potency [6] | Potency [8] | Potency [9] | Potency [10] | Potency [11] | Potency [19] | max response [12] -9.79% | Potency [13] | Potency [14] | Potency [15] | Potency [16]

O=C(O)c1c(O)c(-c2ccccc2)nc2ccccc12
inactive: Potency [18] | Potency [2] | outcome [3] | Potency [4] | Potency [6] | Potency [8] | Potency [9] | Potency [10] | Potency [11] | Potency [19] | max response [12] 0.412% | Potency [13] | Potency [14] | Potency [15] | Potency [16] | Potency [17]

CCC(=O)OC/C=C/c1ccccc1
inactive: Potency [1] | Potency [2] | outcome [3] | Potency [4] | Potency [6] | Potency [7] | Potency [9] | Potency [10] | Potency [11] | max response [12] 1.64% and -7.61% | Potency [14] | Potency [15] | Potency [16] | Potency [17]

CCC(C(=O)OCCOCCN(CC)CC)c1ccccc1 (configuration not stated)
inactive: Potency [1] | Potency [2] | outcome [3] | Potency [4] | Potency [6] | Potency [7] | Potency [8] | Potency [9] | Potency [10] | Potency [11] | max response [12] 4.17% | Potency [13] | Potency [14] | Potency [15] | Potency [16] | Potency [17]

C/C=C(\C)C(=O)OCCC(C)CCC=C(C)C (configuration not stated)
inactive: Potency [1] | Potency [2] | outcome [3] | Potency [4] | Potency [6] | Potency [7] | Potency [8] | Potency [9] | Potency [10] | Potency [11] | Potency [19] | max response [12] 5.27% | Potency [13] | Potency [14] | Potency [15] | Potency [16] | Potency [17]

Nc1c(I)cc(I)c(C(=O)N(CCC(=O)O)c2ccccc2)c1I
inactive: Potency [1] | Potency [2] | outcome [3] | Potency [4] | Potency [6] | Potency [7] | Potency [9] | Potency [10] | Potency [11] | max response [12] -10.8% | Potency [14] | Potency [15] | Potency [16]
